# Among all 310,000 compounds or so, about 14,000 (4.5%) showed an effect of 50% or more. The effect is printed as a negative number. What follows is part of a selection rich in strong results, with near analogues and random picks from the rest.
# Target: human ether-à-go-go-related gene (hERG) potassium channel (human, UniProt Q12809)
# Assay: primary screen, population patch clamp on CHO cells stably expressing hERG; higher = less effect of the substance
# 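Note: peak tail current of the secondary pulse compared with the same well before compound.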
# Chain of human ether-à-go-go-related gene (hERG) potassium channel (Q12809 whole entry, looked up): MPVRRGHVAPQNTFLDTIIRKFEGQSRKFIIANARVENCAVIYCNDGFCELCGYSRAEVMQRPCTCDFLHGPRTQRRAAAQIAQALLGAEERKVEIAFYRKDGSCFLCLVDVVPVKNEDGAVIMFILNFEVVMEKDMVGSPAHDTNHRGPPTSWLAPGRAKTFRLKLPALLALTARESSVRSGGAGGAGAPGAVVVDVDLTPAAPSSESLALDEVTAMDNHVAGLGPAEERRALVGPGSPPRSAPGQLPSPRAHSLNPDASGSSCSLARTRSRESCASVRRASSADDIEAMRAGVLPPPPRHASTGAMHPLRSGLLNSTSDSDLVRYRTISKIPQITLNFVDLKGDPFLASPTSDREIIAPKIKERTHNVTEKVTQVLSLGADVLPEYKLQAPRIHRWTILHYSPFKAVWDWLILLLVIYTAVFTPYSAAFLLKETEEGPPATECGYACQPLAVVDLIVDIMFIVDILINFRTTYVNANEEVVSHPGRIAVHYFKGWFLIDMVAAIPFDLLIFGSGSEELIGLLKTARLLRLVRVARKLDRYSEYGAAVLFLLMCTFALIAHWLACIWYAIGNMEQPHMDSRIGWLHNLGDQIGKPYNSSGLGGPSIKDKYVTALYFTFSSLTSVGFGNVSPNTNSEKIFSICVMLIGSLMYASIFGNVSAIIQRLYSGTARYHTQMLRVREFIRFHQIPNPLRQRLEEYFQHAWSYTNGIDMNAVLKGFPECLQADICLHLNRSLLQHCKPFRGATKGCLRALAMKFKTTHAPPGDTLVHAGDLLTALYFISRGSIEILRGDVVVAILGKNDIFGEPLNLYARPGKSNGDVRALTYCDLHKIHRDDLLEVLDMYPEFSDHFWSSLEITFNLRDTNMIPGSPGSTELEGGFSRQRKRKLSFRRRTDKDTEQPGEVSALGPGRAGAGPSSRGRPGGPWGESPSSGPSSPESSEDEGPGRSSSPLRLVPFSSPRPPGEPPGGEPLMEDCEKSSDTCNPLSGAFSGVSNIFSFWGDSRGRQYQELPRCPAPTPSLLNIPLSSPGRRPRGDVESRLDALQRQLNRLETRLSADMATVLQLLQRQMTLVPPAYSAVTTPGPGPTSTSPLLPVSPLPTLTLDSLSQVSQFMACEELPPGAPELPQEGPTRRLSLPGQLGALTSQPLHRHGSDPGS
row,Structure (SMILES),"hERG current change (%, negative = inhibition) at 10uM [%]"
1,Cc1cccc2cc(CN(CCCN(C)C)C(=S)NCCc3ccccc3)c(=O)[nH]c12,-72
2,Nc1c(C(=O)NC2CCCCC2)nsc1C(=O)OCC(=O)NC1CCCCC1,12.5
3,Cc1ccc(S(=O)(=O)N(Cc2cccnc2)Cc2cc3ccccc3[nH]c2=O)cc1,-19.5
4,O=[N+]([O-])C(=C1Nc2ccccc2N1)/C(Cl)=C(/Cl)Br,19.8
5,C/C(CC(=O)NCc1ccco1)=N\NC(=O)c1ccc(Cl)cc1Cl,8.44
6,O=C(NC1CCSc2ccccc21)c1ccc([N+](=O)[O-])cc1 (stereo not shown),-40.3
7,COc1cccc(O)c1CN1CCCC(C(=O)c2sccc2C)C1 (stereo not shown),-45.9
8,Cn1c(SCC(=O)Nc2nccs2)nnc1-c1ccco1,-5.22
9,C#CC[N+](C)(C)CCCCCCCCCC.[Br-],-38.4
10,Cc1ccc(OCCCNC2CCCC2)cc1,-0.454
11,O=C(CN1CCOCC1)NNc1nc(-c2ccccc2)c2cc(Br)ccc2n1,-38.7
12,O=C(Nc1ccc(Br)cc1Br)c1cccc2c1C(=O)N(C1CCCCC1)C2,12.8
13,CCN(CC)CCNc1ncnc2c1sc1nc(N3CCCC3)c3c(c12)CC(C)(C)OC3,-65.5
14,Cc1occc1-c1nnc(SCC(=O)c2ccccc2)n1CC1CCCO1 (stereo not shown),-8.58
15,N#Cc1c(-c2ccccc2)nc(-c2ccncc2)[nH]c1=O,-71.5
16,CN=C(Nc1cc(C)nn1-c1ccccc1)c1ccc(F)cc1,-9.94
17,O=C(CN1C(=O)c2ccccc2C1=O)Nc1ccccc1,-0.118
18,O=C(COC(=O)c1ccccc1)Nc1cccc(S(=O)(=O)N2CCOCC2)c1,-26.5
19,Cc1ccccc1OC(C)C(=O)NC1CCCC1 (stereo not shown),-2.63
20,O=C(Nc1cccc(Cl)c1)N1CCN2C(=O)c3ccccc3C12c1ccccc1 (stereo not shown),-24.3
21,COc1ccc(C(=O)N2CCCC(Nc3ccc(C)c(C)c3)C2)c(OC)n1 (stereo not shown),-17.7
22,CCCn1c(NCc2cccc(OC)c2O)nc2ccccc21,-18.1

row,Structure (SMILES),"hERG current change (%, negative = inhibition) at 10uM [%]"
1,CCCn1c(NC(=O)c2cccc(S(=O)(=O)N3CCCC3)c2)nc2ccccc21,-28.8
2,C[n+]1c2n(c3ccccc31)N=C(c1ccc(-c3ccccc3)cc1)CS2.[Br-],-79.7
3,Cc1ccccc1CC1(CO)CCCN(C(=O)c2cc(-c3ccccc3)no2)C1 (stereo not shown),2.91
4,CCN1CCN(CC(=O)Nc2ccc(OC(F)(F)F)cc2)CC1.Cl,-69.1
5,Cn1nnnc1NCc1ccccc1F,4.52
6,CCC(C)(C)NC(=O)CN(Cc1ccc(OC)cc1)C(=O)CCC(=O)Nc1nccs1,-4.32
7,CCCCCCN1C=CC(=C2C(=O)c3ccccc3C2=O)C=C1,10.5
8,C[C@H](NC(=O)N1CCn2c1nc1ccccc12)C(=O)NCc1ccco1,-10.6
9,O=C(CN1CCN(C(=O)COc2cccc(F)c2)CC1)Nc1ccc(Cl)c(C(F)(F)F)c1,-60.6
10,CN1CCc2nc3ccc(F)cc3c(C(N)=O)c2C1.Cl,-4.4
11,O=C(NCCc1ccc(Cl)cc1)c1ccc(CS(=O)Cc2ccccc2Cl)o1 (stereo not shown),-30
12,COc1cccc(C(=O)NCc2nnc(SCC(=O)Nc3nccs3)n2-c2cccc(C)c2)c1,-18.3
13,COC(=O)c1cc(-c2ccc(NC(C)=O)cc2)nc2ccccc12,6.01
14,C/C(=N\N=C1\NC(=O)CC(C(=O)O)S1)c1ccc(F)cc1 (stereo not shown),0.193
15,CC(C)N1CC23C=CC(O2)C(C(=O)OCc2ccccc2)C3C1=O (stereo not shown),3.29
16,O=C(CCCCCNC(=O)N1CCn2c1nc1ccccc12)NCCc1ccccc1,9.42
17,COc1ccc(/C=N/n2c(=O)[nH]c3c([nH]c4ccc(F)cc43)c2=O)cc1CN1CCCCC1,-19.1
18,CCc1ccc(NC(=O)CCNS(=O)(=O)c2cccc3nsnc23)cc1,-14.9
19,CN(C)C(=S)Nc1ccc2ccccc2c1,11.2
20,O=C(c1ccccc1)C1CN(c2ccccc2)CC1c1ccc(Cl)cc1 (stereo not shown),27.1
21,CCOc1cccc(OCCOCCOc2ccccc2C(C)=O)c1,-7.23
22,CC1=NN(c2ccccc2)C(=O)C1C(=O)c1cc([N+](=O)[O-])cc([N+](=O)[O-])c1 (stereo not shown),2

row,Structure (SMILES),"hERG current change (%, negative = inhibition) at 10uM [%]"
1,Cc1cc(NC(=O)CCC(=O)N(CC(=O)NCC2CCCO2)c2ccc(C)c(C)c2)no1 (stereo not shown),8.68
2,COc1nc(-c2ccc(Cl)cc2)nnc1C,2.25
3,c1ccc(CCNc2nc(-c3ccccn3)nc3ccccc23)cc1,-78.6
4,O=C1CCCN1CC(=O)N1CCCC(N2CCN(c3cccc(Cl)c3)CC2)C1 (stereo not shown),8.15
5,O=S(=O)(c1ccc(Cl)cc1)N1CCC(n2cnc3cc(C(F)(F)F)ccc32)CC1,-78.4
6,COCCN1CCN(c2c(C)c(C)nc3cc(-c4cccc(OC)c4)nn23)CC1,-15.6
7,O=c1[nH]n2cc(-n3cc([N+](=O)[O-])cn3)cnc2c1Br,10.6
8,O=C(c1ccccc1)N1CCC(c2nc3c(nnn3Cc3ccco3)c(=O)[nH]2)CC1,-32.2
9,CCC(C)(C)NC(=O)Cc1ccccc1OC,23
10,Cc1cc(C(=O)OCC(=O)Nc2nc(-c3ccccc3)cs2)c(C)o1,15.8
11,CC1c2[nH]c3ccccc3c2CCN1S(C)(=O)=O (stereo not shown),3.54
12,Cc1cccc(CN2CCc3c([nH]c4ccccc34)C2CC(C)C)n1 (stereo not shown),-3.98
13,Cc1c(NC(=O)Cc2ccccc2)cccc1C(=O)NN1C(=O)c2ccccc2C1=O,-10.2
14,CCc1cc(=O)oc2cc(C)c3c(C)coc3c12,16.3
15,CCOc1ccc(/C(O)=C2/C(=O)C(=O)N(c3ncccn3)C2c2ccccc2)cc1 (stereo not shown),-4.75
16,CN(C(=O)CSC1=Nc2ccccc2C2=NC(c3ccccc3)C(=O)N12)C1CCCCC1 (stereo not shown),-73
17,CCCCNC(=O)Nc1ccc(Br)cn1,-16.2
18,O=C(CC1N=C2c3ccccc3N=C(SCc3ccc(Cl)cc3)N2C1=O)NCc1ccco1 (stereo not shown),-75.3
19,CC(NC(=O)COC(=O)Cc1ccsc1)C1CC2CCC1C2 (stereo not shown),-12.1
20,NC1=C([N+](=O)[O-])C(c2ccc3c(c2)OCO3)C2=C(CCCC2=O)O1 (stereo not shown),10.8
21,Cn1c(SCC(=O)Nc2ccc3nc(SCC(=O)NC4CC4)sc3c2)nnc1-c1ccccc1,-5.5
22,CCc1nn(CC(=O)NCCCN2CCN(C)CC2)c(=O)c2cc3sccc3n12,7.04

row,Structure (SMILES),"hERG current change (%, negative = inhibition) at 10uM [%]"
1,CC(C)COC(=O)C1C2C=CC3(CN(C4CCCC4)C(=O)C13)O2 (stereo not shown),-15.4
2,CCOC(=O)c1c(N)sc(C(O)(C(F)(F)F)C(F)(F)F)c1-c1ccc(Cl)cc1,-4.79
3,CN1C(=O)N2CN(C3CCCCC3)CN3C(=O)N(C)C1C23 (stereo not shown),9.88
4,Cc1ccc(C(=O)N(CN2CCCC2=O)c2ccccc2)cc1,-1.3
5,O=C(CN1C(=O)c2ccccc2S1(=O)=O)c1ccc(OC(F)F)cc1,-23
6,Nc1nc(CN2CCN(Cc3ccccc3)CC2)nc(N2CCCc3ccccc32)n1,-56.5
7,OCCC1CN(Cc2cccc3nccnc23)CCN1Cc1ccc(F)c(F)c1 (stereo not shown),-56.4
8,CCN(CC)c1ccc(N2C(=NC(=O)C3CCCO3)SC3CS(=O)(=O)CC32)cc1 (stereo not shown),3.6
9,Cc1cc(C)c(C#N)c(SCc2ccc([N+](=O)[O-])cc2)n1,15.9
10,COc1cccc(NC(=S)N(Cc2ccccn2)Cc2ccccc2Cl)c1,5.73
11,COc1ccc(C(=O)NCc2nnc(SCC(=O)c3ccccc3)n2C)cc1OC,-18.2
12,COCC1CCN(Cc2cn[nH]c2-c2cc3ccccc3o2)C1 (stereo not shown),-33.7
13,Cc1ccc(OCC(=O)NNC(=O)CCc2ccccc2)c(Br)c1,10
14,CCc1ccccc1NC(=O)CN1CCN(CC(=O)Nc2cc(C)ccc2OC)CC1,-28.4
15,CC(C)CCNC(=O)COc1ccc(C(=O)c2ccccc2)cc1,-23.8
16,CC(NC(=O)c1cccc(S(=O)(=O)N2CCCCCC2)c1)c1ccccc1 (stereo not shown),-58.2
17,Br.Cc1cccc(C2CN(C)CCc3c2cc(O)c(O)c3Cl)c1 (stereo not shown),-51.1
18,Cc1ccc(OCCOC(=O)c2c(-c3ccccc3)noc2C)cc1,7.59
19,CCCCN(CCCC)c1nc(-c2ccncc2)nc2ccccc12,-0.281
20,CN1CCN(C(=O)c2ccc(CSc3nc4ccncc4n3Cc3ccc(F)cc3)cc2)CC1,0.727
21,CCOc1ccccc1NC(=O)C1CCCN(c2c(CC)c(C)nc3ncnn23)C1 (stereo not shown),-65.1
22,Nc1cc(N2CCCCC2)c(Cl)cc1[N+](=O)[O-],-10.8
